Bioassay records as filed in PubChem BioAssay.
Sampled rows, rich in hits. Any-hit rate of the full collection: about 10%.
MCF10A rerep: A quantitative high throughput screen for small molecules that induce DNA re-replication in MCF 10a normal breast cells; MCF 10A DNA re-replication, Hoechst nuclear intensity, 48 h; Potency, µM (top dose mostly 46.1 µM), most hits filed as activators; 350,000 tested, 2.9% active; also: nearly all actives have a fitted effect of over 50% in size
KB-3-1 tox: qHTS assay for MDR1-selective chemotherapeutics: Primary screen using the parental adenocarcinoma cell KB-3-1 | KB-3-1 viability, CellTiter-Glo ATP luminescence, 72 h | Potency, µM (series often up to 46.1 µM), hits mostly cytotoxic | 400,000 tested, 1.4% active | AID 1347075, 2019; also: nearly all actives have a fitted effect of over 60% in size
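Cells are dispensed, compounds pinned in, plates held at 37 °C for 72 h, then CellTiter-Glo is added and luminescence read after 10 minutes. Cell line: parental KB-3-1 in phenol-red-free DMEM, 10% FBS.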
Gal4-VP16 FLuc: VP16 counterscreen qHTS for inhibitors of ROR gamma transcriptional activity; Drosophila S2 Gal4-VP16 UAS-luciferase, luminescence, 20 h; Potency, µM (highest dose often 53.6 µM), actives largely listed as inhibitors; 310,000 tested, 3.5% active;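 also: Gal4-VP16 expression switched on by copper sulfate through the metallothionein promoter; nearly all actives have a fitted effect of over 50% in size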
RORg inh: qHTS for inhibitors of ROR gamma transcriptional activity | Potency, µM (titrated, usually from 53.6 µM), hits mostly inhibitors | 310,000 tested, 5.4% active | AID 2551, 2010 | Nuclear receptor ROR-gamma (Mus musculus), P51450 | Drosophila S2 Gal4-RORgamma UAS-luciferase reporter, 20 h; also: nearly all actives have a fitted effect of over 60% in size
Target sequence (P51450 whole entry, looked up, the tested form may be a part): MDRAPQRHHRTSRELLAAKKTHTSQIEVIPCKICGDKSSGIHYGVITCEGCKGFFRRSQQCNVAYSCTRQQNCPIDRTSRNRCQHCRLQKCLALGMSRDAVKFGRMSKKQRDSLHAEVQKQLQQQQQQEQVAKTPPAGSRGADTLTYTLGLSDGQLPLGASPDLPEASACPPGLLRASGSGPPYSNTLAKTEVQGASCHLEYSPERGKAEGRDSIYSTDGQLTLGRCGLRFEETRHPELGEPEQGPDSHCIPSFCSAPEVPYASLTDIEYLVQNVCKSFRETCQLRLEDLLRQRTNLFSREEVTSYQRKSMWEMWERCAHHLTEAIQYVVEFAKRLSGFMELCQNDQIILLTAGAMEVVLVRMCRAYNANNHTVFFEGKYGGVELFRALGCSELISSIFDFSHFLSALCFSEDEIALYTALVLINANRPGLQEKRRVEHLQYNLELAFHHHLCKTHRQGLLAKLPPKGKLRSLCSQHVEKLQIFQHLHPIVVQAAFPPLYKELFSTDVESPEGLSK
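Compounds are pin-transferred onto Drosophila Schneider cells expressing a copper-inducible Gal4–ROR gamma transactivation domain fusion. After 1 hr, copper sulfate is added to 700 uM final; luciferase is read 20 hr later.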
SW480 rereplic: A quantitative high throughput screen for small molecules that induce DNA re-replication in SW480 colon adenocarcinoma cells; 340,000 tested, 1.8% active; Potency, µM (doses to about 46.1 µM), usual class: activators; SW480 DNA re-replication, Hoechst DNA content imaging, 48 h; AID 624297, 2012; also: nearly all actives have a fitted effect of over 55% in size
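Image-based read-out: total Hoechst fluorescence of nuclei (405 nm excitation, 500-530 nm emission), with hits raising the fraction of high-intensity nuclei. SW480 colon cells incubated 48 hr with compounds at 37 C.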
KB-V1 cytotox: qHTS assay for MDR1-selective chemotherapeutics: Primary screen using the drug-selected MDR subline cells KB-V1; KB-V1 MDR cells viability, CellTiter-Glo, 72 h; 400,000 tested, 3.4% active; Potency, µM (doses to about 46.1 µM), actives largely listed as cytotoxic; also: nearly all actives have a fitted effect of over 60% in size
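Cells of the MDR subline KB-V1 are plated, dosed with compound at multiple concentrations, and incubated 72 h at 37 degrees C; CellTiter-Glo is then added and luminescence read after 10 min.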
Numbers stand for hits; - = inactive; ? = inconclusive; . = not tested or not shown; [ ] = another dose, or the depositor's remark. Calls follow the shape of the dose curve; as a rule, active = well fitted curve in the direction sought with a large enough effect; inconclusive = small, poorly fitted or top-dose-only effect, or another doubt; inactive = no such curve, though single readings can be large; an effect the other way counts as inactive or inconclusive.

SMILES	MCF10A rerep	KB-3-1 tox	Gal4-VP16 FLuc	RORg inh	SW480 rereplic	KB-V1 cytotox
CC(CC(=O)Nc1ccc(Cl)c(S(=O)(=O)N2CCOCC2)c1)c1ccccc1 (stereo not given)	?	4.6µM	.	.	-	2.1µM
COc1cccc(NC(=O)c2ccccc2-c2nc(-c3ccc(F)cc3)no2)c1	-	-	-	-	-	18µM
COc1ccc(C(=O)N2CCC3(CCN(Cc4ccncc4)CC3)CC2)cc1	.	.	-	-	.	.
Cc1c(C(=O)Nc2ccncc2)sc2nc(-c3ccc(F)cc3)cn12	?	-	?	?	-	-
Cc1ccccc1OCC(=O)N(Cc1ccc(C(C)C)cc1)C1CCS(=O)(=O)C1 (stereo not given)	.	-	.	.	.	-
O=C(Nc1ccn(Cc2c(F)c(F)cc(F)c2F)n1)c1ccc(COc2ccccc2Cl)cc1	?	-	-	?	-	-
NC(=S)NNC(=O)c1cccc(Br)c1	.	.	-	6.3µM	.	.
Cc1c(C(=O)N(C)Cc2nc3ccccc3c(=O)[nH]2)oc2ccccc12	10µM	18µM	.	.	16µM	8.2µM
O=S(=O)(c1cccc(Br)c1)N1CCN(c2ncnc3scc(-c4ccccc4)c23)CC1	-	-	.	.	-	?
CCC(=O)N1CCc2cc(S(=O)(=O)NCCC(=O)NCc3ccc(C)cc3)ccc21	.	-	.	.	.	-
Cc1ccc2[nH]c3c(N4CCN(Cc5ccccc5)CC4)ncnc3c2c1	?	?	3.55µM	?	?	11.6µM
C=CCc1c(C)nc(-c2ccccc2)nc1N/N=C(\C)c1ccc(N)cc1	-	?	-	?	-	23.1µM
Cc1nn(Cc2ccccc2)c(Cl)c1/C=C/C(=O)OC(C(=O)NC(N)=O)C(C)C (stereo not given)	6.51µM	-	-	-	-	-
CC(C)C[C@H](NC(=O)c1nc[nH]c1C(=O)NCC(=O)OCc1ccccc1)C(=O)OC(C)(C)C	-	-	?	12.6µM	-	-
O=c1cnc2cncnc2n1Cc1ccccc1Cl	.	.	-	-	.	.
COc1cc(NCCCCCCCN)c2ncccc2c1	?	-	?	1.6µM	?	-
N#Cc1cc2c([nH]c1=S)CCCC2	-	-	-	-	?	-
Cc1ccc(C2c3c(-c4ccccc4O)n[nH]c3C(=O)N2Cc2ccncc2)cc1 (stereo not given)	7.3µM	8.2µM	-	-	18µM	?
CCN(c1ccccc1)S(=O)(=O)c1ccc(Cl)c(NC(=O)CSc2n[nH]c(N)n2)c1	-	-	-	-	-	-
Cc1cc(NC(=O)CSc2ncnc3ccccc23)no1	-	-	-	7.9µM	-	-
Cc1cccc(-c2n[nH]c(=S)n2/N=C/c2ccc(C)s2)c1	-	-	5.6µM	11µM	-	-
C[C@H](CO)N1C[C@H](C)[C@@H](CN(C)S(=O)(=O)c2ccc(F)cc2)OCc2cn(nn2)CCCC1=O	.	-	.	.	.	-
O=C1CC(c2ccccc2)c2cc(O)ccc2O1 (stereo not given)	?	-	-	11.2µM	-	-
Cc1cc(N2CCOCC2)nc2ccc(NC(=O)CCC(=O)N3CCCCC3)cc12	-	-	-	-	-	-
Cc1cc(C)nc(-n2nc(C)c(Sc3ccc(F)cc3)c2N)n1	3.3µM	-	4µM	2.2µM	18µM	?
SMILES	MCF10A rerep	KB-3-1 tox	Gal4-VP16 FLuc	RORg inh	SW480 rereplic	KB-V1 cytotox
Cc1cc(C=C2C(=O)c3ccccc3C2=O)c(C)n1-c1ccc(C(=O)O)cc1	-	-	-	-	-	-
CO[C@@H]1COC(=O)CC=C[C@@H](C)[C@@H]2C=C[C@H](O)[C@@H](COC(=O)[C@H](C)NC(=O)CC=C[C@H]1C)O2	.	.	-[10 µM]	-[10 µM]	.	.
COc1ccc(C(=O)OCc2cc(=O)n3nc(C4CC4)sc3n2)cc1OC	.	-	.	.	.	-
CN=C1S/C(=C\c2ccc(N3CCOCC3)c(F)c2)C(=O)N1C	-	?	-	?	?	16µM
O=C1NN(C(=O)Nc2ccc(Br)cc2)C(c2ccccc2)C1c1ccccc1 (stereo not given)	.	.	-	-	.	.
C=CCn1c(COc2ccccc2)nnc1SC(C)C(=O)N/N=C/c1cc(Cl)ccc1O (stereo not given)	?	?	?	13µM	?	-
Cc1cc(C)c(NC2=CC(=O)CC(C)(C)C2)c(C#N)c1	-	-	-	-[10 µM]	-	23µM
COc1ccccc1N(C)C	.	-	.	.	.	-
COc1ccccc1-n1c(SCc2cc(=O)oc3cc(O)ccc23)nc2ccccc2c1=O	?	?	-	-	-	18µM
O=c1c2c(-c3ccccc3)csc2ncn1/N=C/c1cccc([N+](=O)[O-])c1O	-	-	-	20µM	?	-
Fc1ccccc1/C=N/n1c(C2CCCCC2)n[nH]c1=S	-	-	?	11.2µM	-	-
Nc1nc(NCCOCCO)nc(NC2CCCCC2)c1[N+](=O)[O-]	-	-	-	-	?	-
O=C(Nc1ccccc1NC(=O)c1ccccc1F)c1ccccc1F	-	-	-	-	-	-
COc1cc2c(cc1OC)C(COc1ccc3c(C)cc(=O)oc3c1)N(C(=O)c1ccccc1F)CC2 (stereo not given)	.	-	.	.	.	?
COc1ccc(CCC(=O)NCc2ccc3c(c2)CCN3C(=O)c2ccc(Cl)cc2)cc1	.	-	.	.	.	-
